# Laboratory results as given in PubChem BioAssay (Tox21).
# Inconclusive results are not listed. Activity calls are given as the source filed them. Unless noted, calls come from the whole dose curve.
# Assay: Nuclear factor erythroid 2-related factor 2/antioxidant responsive element (Nrf2/ARE) small molecule agonists: qHTS cell viability counter screen in human keratinocytes (AID 1919968; active = well fitted cell-killing curve with a large enough effect in the repeat runs; note: nearly all actives have a fitted effect of over 55% in size)
# Conditions: KeratinoSens HaCaT ARE cells viability, CellTiter-Fluor, 24 h; series mostly up to 92.4 µM; activity change, negative = cytotoxicity: at the top concentration
# Outline: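 HaCaT ARE reporter line, 1,500 cells/well; 5 h settle, 37 C/5% CO2; cpd in DMSO pinned; 23 h exposure; CellTiter-Fluor, 1 h; fluorescence.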
# % is set by controls: 0 for no effect and ±100 for the full control effect.
row,SMILES,"activity change, negative = cytotoxicity"
1,CCCc1ccc(OC)cc1,-1.68% (inactive)
2,CCCCCCC#CC(=O)OC,0.316% (inactive)
3,Cc1ccc(-c2ncc(Cl)cc2-c2ccc(S(C)(=O)=O)cc2)cn1,3.07% [at 42.5 µM] (inactive)
4,COC=O,-1.85% [at 8.39 µM] (inactive)
5,CCCCCCCCCCO[C@@H]1O[C@H](CO)[C@@H](O)[C@H](O)[C@H]1O,1.17% (inactive)
6,CCN1C=CN(C)C1C (stereo unspecified),2.32% (inactive)
7,CN(C)CCOCCO,-3.96% (inactive)
8,CCC1Nc2cc(Cl)c(S(N)(=O)=O)cc2S(=O)(=O)N1 (stereo unspecified),-0.154% [at 42.5 µM] (inactive)
9,CCCCOC(=O)CCCCC(=O)OCCCC,0.054% (inactive)
10,O=C1[C@@H]2[C@H]3CC[C@H](C3)[C@@H]2C(=O)N1CCCCN1CCN(c2ncccn2)CC1,1.37% [at 42.5 µM] (inactive)
11,O=C(O)CNC(=O)c1ccccc1,-2.47% [at 42.5 µM] (inactive)
12,COC1CCC=CO1 (stereo unspecified),3.34% (inactive)
13,CCOCCn1c(N2CCCN(C)CC2)nc2ccccc21,8.3% [at 42.5 µM] (inactive)
14,COCc1nnc(-c2ccc[n+]([O-])c2)n1-c1c(Cl)c(Cl)cc2[nH]c(=O)c(=O)[nH]c12,3.11% (inactive)
15,CN(C(=O)CN(CCO)CC(=O)N(C)C(C)(C)Cc1ccccc1)C(C)(C)Cc1ccccc1,8.86% [at 42.5 µM] (inactive)
16,CN(C)c1ccc(C2(c3ccc(N(C)C)cc3)OC(=O)c3cc(N(C)C)ccc32)cc1,11.1% (inactive)

# Assay: Nuclear factor erythroid 2-related factor 2/antioxidant responsive element (Nrf2/ARE) small molecule agonists: luciferase reporter gene qHTS assay in human keratinocytes (AID 1919969); note: nearly all actives have a fitted effect of over 35% in size; note: potency is the fitted concentration of half-maximal effect
# Conditions: KeratinoSens HaCaT ARE-luciferase, luminescence, 24 h; series mostly up to 92.4 µM; activity, positive = activation: at the top concentration
SMILES,"activity, positive = activation",Potency
CCCOc1ccc(S(=O)(=O)N2CCN(CC)CC2)cc1-c1nc2c(CC)n(Cc3ccccn3)nc2c(=O)[nH]1,-10.4% (inactive),
COc1cc(Cl)c(OC)cc1N,0.667% (inactive),
Oc1ccccc1F,7.23% (inactive),
NCCCN1CCOCC1,15% (inactive),
CC(C)OC(=O)c1ccccc1C(=O)OC(C)C,-3.87% (inactive),
CC1CC(OC(=O)C(O)c2ccccc2)CC(C)(C)N1C (stereo unspecified),-3.21% [at 42.5 µM] (inactive),
C=CC(=C)CCCC(C)(C)OC(C)=O,11% (inactive),
CC(=O)N[C@@H](CCC(=O)O)C(=O)O,-4.24% [at 42.5 µM] (inactive),
CC(=O)OCC(=O)[C@H]1CC[C@H]2[C@@H]3CCC4=CC(=O)CC[C@]4(C)[C@H]3CC[C@]12C,-2.29% [at 42.5 µM] (inactive),
CCOc1ccc2nc(S(N)(=O)=O)sc2c1,,6.68 µM (active)
O=C(O)c1ccc2cc(C(=O)O)ccc2c1,-1.13% (inactive),
OCCc1ccncc1,-0.657% (inactive),
CN1C(CSCC(F)(F)F)Nc2cc(Cl)c(S(N)(=O)=O)cc2S1(=O)=O (stereo unspecified),-3.57% [at 42.5 µM] (inactive),
O=c1cc(O)c(Cl)c[nH]1,-1.9% [at 42.5 µM] (inactive),
N#CCCNCCC#N,-7.55% (inactive),
CN1CCC(=C2c3ccccc3CCc3cccnc32)CC1,-6.09% [at 42.5 µM] (inactive),
CCO[C@H](Cc1ccc(OCCc2ccc(OS(C)(=O)=O)cc2)cc1)C(=O)O,4.63% [at 42.5 µM] (inactive),
CC(CC=O)CCCC(C)(C)O (stereo unspecified),0.542% (inactive),
COc1ccc(/C=N/NC(=O)c2ccncc2)cc1OC,3.14% [at 42.5 µM] (inactive),
C=CCOC(=O)COCCC(C)C,0.485% (inactive),

SMILES,"activity, positive = activation",Potency
CCOC(=O)CC(=O)c1ccccc1,4.44% (inactive),
CCOc1ccccc1OCCN[C@H](C)Cc1ccc(OC)c(S(N)(=O)=O)c1,-1.59% [at 42.5 µM] (inactive),
CCCCCCC(C)Nc1ccc(Nc2ccccc2)cc1 (stereo unspecified),-24.4% (inactive),
O=C(NS(=O)(=O)/C=C/c1cccs1)c1ccc(F)cc1Br,,27.3 µM (active)
CCCc1ccc(OC)cc1,-7.98% (inactive),
CCCCCCC#CC(=O)OC,0.268% (inactive),
Cc1ccc(-c2ncc(Cl)cc2-c2ccc(S(C)(=O)=O)cc2)cn1,-9.05% [at 42.5 µM] (inactive),
COC=O,-9.06% [at 8.39 µM] (inactive),
CCCCCCCCCCO[C@@H]1O[C@H](CO)[C@@H](O)[C@H](O)[C@H]1O,1.26% (inactive),
CCN1C=CN(C)C1C (stereo unspecified),-3% (inactive),
CN(C)CCOCCO,-7.76% (inactive),
CCC1Nc2cc(Cl)c(S(N)(=O)=O)cc2S(=O)(=O)N1 (stereo unspecified),14.6% [at 42.5 µM] (inactive),
CCCCOC(=O)CCCCC(=O)OCCCC,1.96% (inactive),
O=C1[C@@H]2[C@H]3CC[C@H](C3)[C@@H]2C(=O)N1CCCCN1CCN(c2ncccn2)CC1,-3.94% [at 42.5 µM] (inactive),
O=C(O)CNC(=O)c1ccccc1,1.07% [at 42.5 µM] (inactive),
COC1CCC=CO1 (stereo unspecified),13.7% (inactive),
CCOCCn1c(N2CCCN(C)CC2)nc2ccccc21,1.76% [at 42.5 µM] (inactive),
COCc1nnc(-c2ccc[n+]([O-])c2)n1-c1c(Cl)c(Cl)cc2[nH]c(=O)c(=O)[nH]c12,0.0325% (inactive),
CN(C(=O)CN(CCO)CC(=O)N(C)C(C)(C)Cc1ccccc1)C(C)(C)Cc1ccccc1,-5.15% [at 42.5 µM] (inactive),
CN(C)c1ccc(C2(c3ccc(N(C)C)cc3)OC(=O)c3cc(N(C)C)ccc32)cc1,1.24% (inactive),
